Data taken from PubChem BioAssay (NCI).
The panel holds about 83,000 compounds, 20% with a hit somewhere; the sample as a whole holds those more often.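 A percent growth of 40 corresponds to 60% growth inhibition; 0 means no net growth; -100 means all cells died. Active threshold: below 10.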 The source made the active and inactive calls.

Legend:
Test in all cases: NCI-60 one-dose screen, 48 h (100 = growth as untreated, 0 = no growth, -100 = all killed)
Conditions in all cases: 10 µM unless noted
[1] = test system: DU-145 prostate
[2] = test system: K-562 leukemia
[3] = test system: MALME-3M melanoma
[4] = test system: MDA-MB-231 breast
[5] = test system: RXF 393 renal
[6] = test system: SF-268 CNS
[7] = test system: SF-295 CNS
[8] = test system: SF-539 CNS
[9] = test system: UACC-257 melanoma
[10] = test system: M14 melanoma
[11] = test system: HCT-15 colon
[12] = test system: HT29 colon
[13] = test system: SNB-75 CNS
[14] = test system: SNB-19 CNS
[15] = test system: U251 CNS
[16] = test system: PC-3 prostate
[17] = test system: SK-MEL-5 melanoma
[18] = test system: UACC-62 melanoma
[19] = test system: LOX IMVI melanoma
[20] = test system: SK-MEL-28 melanoma

Measured: growth

O=C(/C(=C/c1ccc([N+](=O)[O-])cc1)SCc1ccccc1)c1ccc(Cl)cc1
active: [2] 5.41% | [18] 9.57%
inactive: [1] 79.3% | [3] 85.3% | [4] 54.8% | [5] 67.3% | [6] 86.5% | [7] 90.3% | [8] 94.3% | [9] 90.2% | [10] 67.3% | [11] 34.3% | [12] 52% | [13] 85% | [14] 70.6% | [15] 61.6% | [16] 60.9% | [17] 73% | [19] 32.6% | [20] 94.6%

COc1ccc2c(c1)Oc1nc(N)c(C#N)c(N)c1C2Sc1ccc(SC)cc1 (stereo not given)
active: [2] 2.45% | [3] -22.5% | [5] -54.8% | [11] -10.9% | [19] -39.2%
inactive: [1] 46.2% | [4] 10.5% | [6] 61.4% | [7] 80.8% | [8] 14.7% | [9] 67.3% | [10] 27.6% | [12] 17.2% | [13] 34.2% | [14] 58.2% | [15] 13.9% | [16] 35.9% | [17] 40.8% | [18] 50.7% | [20] 32.7%

COc1cc(C)ccc1Oc1nc(Nc2ccc(N3CCOCC3)cc2)ncc1N=Cc1cc(C(F)(F)F)cc(C(F)(F)F)c1
inactive: [1] 83.7% | [2] 37.7% | [3] 91.7% | [4] 82.9% | [5] 38.4% | [6] 69% | [7] 75.8% | [8] 73.8% | [9] 79.2% | [10] 77.7% | [11] 92% | [12] 64.5% | [13] 40.1% | [14] 94.4% | [15] 71.5% | [16] 77.4% | [17] 91% | [18] 81% | [19] 61.3% | [20] 96.7%

Cc1cccc(C)c1NC(=O)CN(CC(C)C)CC(O)COc1ccccc1 (stereo not given)
inactive: [1] 111% | [2] 96% | [3] 103% | [4] 93.5% | [5] 103% | [6] 102% | [7] 88% | [8] 97.6% | [9] 110% | [10] 87.8% | [11] 90.7% | [12] 85.5% | [13] 86.6% | [14] 108% | [15] 99.7% | [16] 86.3% | [17] 95.5% | [18] 83.9% | [19] 95.3% | [20] 109%

CCCn1c(N)c(C(N)=O)sc1=S
inactive: [1] 117% | [2] 119% | [3] 105% | [4] 99.8% | [5] 125% | [6] 97.2% | [7] 115% | [8] 109% | [9] 109% | [10] 103% | [11] 90.6% | [12] 106% | [13] 82.9% | [14] 97.2% | [15] 97.4% | [16] 96% | [17] 111% | [18] 97.9% | [19] 93.7% | [20] 105%

N#Cc1c(NC(=O)c2cccs2)[n+]([O-])c2cc(C(F)(F)F)ccc2[n+]1[O-]
inactive: [1] 114% | [2] 87.7% | [3] 132% | [4] 96.8% | [5] 109% | [6] 105% | [7] 97.9% | [8] 101% | [9] 91.4% | [10] 116% | [11] 117% | [12] 107% | [13] 92.6% | [14] 106% | [15] 104% | [16] 65.1% | [17] 58% | [18] 96.8% | [19] 94.7% | [20] 120%

COCCc1n(Cc2ccc3ccccc3c2)c2ccccc2[n+]1Cc1ccc2ccccc2c1
active: [1] 2.65% | [2] -67.8% | [3] -69.5% | [4] -74.7% | [5] -44.3% | [6] -58.4% | [7] -32.7% | [8] -8.99% | [9] -29.3% | [10] -72.2% | [11] 7.25% | [12] -61.3% | [13] -39.7% | [14] -73.8% | [15] -89.8% | [16] -14.5% | [17] -97.5% | [18] -89.3% | [19] -92.5% | [20] -46.4%
